Source: PubChem BioAssay AID2391 (Southern Research Specialized Biocontainment Screening …, 2010)
Screen size: about 310,000 compounds; about 410 (0.13%) were called active. Another 2% or so got no clear call; they are omitted. The rule behind the calls is not given here. Not all results are given here. Potency and affinity values are given separately.

Assay: RSV antiviral activity via CPE protection, HEp-2 cells, primary 10 µM value included (AID 2391)
Conditions: RSV-induced CPE inhibition, at 10 µM, stronger effect = higher value

CPE inhibition, inactive:
O=C(Oc1ccc(C(=S)N2CCOCC2)cc1)c1ccc([N+](=O)[O-])cc1[N+](=O)[O-] 1.71%
O=C(COc1ccc(F)cc1Cl)Nc1ccc(S(=O)(=O)Nc2nccs2)cc1 -1.6%
CC(C)(C)c1cc(CNC2CS(=O)(=O)C[C@@H]2O)cc(C(C)(C)C)c1O (stereo not given in full) 0.68%
COC(=O)c1cccc(Nc2nc3ccccc3nc2C)c1 7.1%
Cc1cc(Nc2cccc(Cl)c2)c2ccccc2n1 11%
CCOc1ccc(-c2c(C(=O)N/N=C/C3CC=CCC3)nnn2-c2nonc2N)cc1 (stereo not given) 0.26%
CN1c2ccccc2C(C)(C)C12CC(c1ccc(Cl)c(S(=O)(=O)N3CCCC3)c1)=NO2 (stereo not given) 3.21%
CN1c2ccccc2C(C)(C)C12CC(CCl)=NO2 (stereo not given) 0.62%
CCN(CC)S(=O)(=O)c1ccc(C2=NOC3(C2)N(C)c2ccccc2C3(C)C)cc1 (stereo not given) 49.6%
CC1=NOC2(C1)N(C)c1ccccc1C2(C)C (stereo not given) -0.95%
COC(=O)COc1ccc(S(=O)(=O)NCc2ccc3c(c2)OCO3)cc1C 1.14%
CCCC[C@@H]1CNCCN1CCc1cccc2ccccc12 -0.31%
Cc1cccc(NS(=O)(=O)c2ccc(C(=O)NCC3CCCO3)cc2)c1C (stereo not given) 2.28%
CN(C)c1nc(C(N)=O)nc(N2CCOCC2)n1 0.62%
Cc1cc(C)n(CCCNC(=O)CN(C)S(=O)(=O)c2ccc(Cl)cc2)n1 -0.89%
Cc1oc(-c2ccccc2Cl)nc1CSCC(=O)O 2.04%
Cc1ccc(-c2nc(CSCC(=O)N3CCCC3)c(C)o2)cc1 20.2%
CC(=O)c1cccc(Nc2nc(=O)c3cccnc3s2)c1 -1.05%
O=c1nc(Nc2ccc(OCc3ccccc3)cc2)sc2ncccc12 43.1%
CC(=O)c1ccc(Nc2nc(=O)c3cccnc3s2)cc1 -0.53%
Cc1ccc(Nc2nc(=O)c3cccnc3s2)cc1 4.1%
O=C(O)CSc1nnc(COc2ccc(Br)cc2)n1-c1ccccc1 1.47%
COC(=O)c1sccc1S(=O)(=O)N1CCCC(N(C)CCc2ccccn2)C1 (stereo not given) -0.75%
CCN(C(=O)c1cc2ccccc2oc1=O)c1ccccc1 0.2%
O=C1c2ccccc2C(=O)N1CCCCN(C(=O)c1cc([N+](=O)[O-])cc([N+](=O)[O-])c1)c1ccc(Cl)cc1 46.5%
O=C1c2ccccc2C(=O)N1CCCCN(C(=O)c1ccc(Cl)s1)c1ccc(Cl)cc1 42.2%
O=C(c1cc2ccccc2oc1=O)N(c1ccc(Cl)cc1)C1C=CS(=O)(=O)C1 (stereo not given) 1.15%
Cc1ccc(N(CCCCN2C(=O)c3ccccc3C2=O)C(=O)c2ccc(Cl)s2)cc1 44.1%
O=C1c2ccccc2C(=O)N1CCCCN(C(=O)c1cccc([N+](=O)[O-])c1)c1ccc(Cl)cc1 60.5%
CN(Cc1ccccc1)C(=O)N[C@@H](Cc1ccccc1)C(=O)O 0.64%
COc1cccc(CCc2nnc(CCC(=O)NC(C)c3c(C)nn(C)c3C)o2)c1 (stereo not given) 0.66%
COc1ccc(OC)c(CN2CCN(C(=O)c3ccc(F)cc3)CC2)c1 2.45%
CC(C)Cc1nnc(NC(=O)CCC(=O)Nc2ccccc2F)s1 1.44%
Nc1ccc(-c2nc3ccc(N)cc3s2)cc1 -1.51%
Nc1ccc(-c2nc3ccc(C(=O)O)cc3s2)cc1 -1.01%
CCc1n(CC(O)COCC2CC=CCC2)c2ccccc2[n+]1C (stereo not given) 0.73%
O=C(NCc1ccc(F)cc1Cl)C1CCN(S(=O)(=O)N2CCCCC2)CC1 4.02%
Cc1ccc(S(=O)(=O)N(C)C)cc1NC(=O)COC(=O)CCC1CCCCC1 -0.99%
Cc1ccc(C)c(NC(=O)CN(C)C(=O)c2ccc(-c3cccc(C(F)(F)F)c3)o2)c1 0%
Cc1cccc2nc(COc3ccc4ccccc4c3Br)cn12 8.72%
Clc1ccc(OCc2cn3ccccc3n2)c2ncccc12 4.9%
CCn1c(CNS(=O)(=O)c2ccc(Br)cc2)n[nH]c1=S 0.55%
Cc1[nH]c2ccccc2c1/C=N/Nc1ccc([N+](=O)[O-])cc1S(=O)(=O)Nc1ccc(Cl)cc1 1.27%
Cc1[nH]c2ccccc2c1/C=N/NC(=O)c1cccc([N+](=O)[O-])c1 1.07%
C=CCc1cc(Cl)ccc1OCCCNC(C)CC (stereo not given) 0.05%
CSc1ccc(/C=C(/NC(=O)c2ccc(C)cc2)C(=O)Nc2cccc(C)c2)cc1 2.91%
COc1ccc(OCc2cccc(C(=O)O)c2)cc1 0.64%
O=C(O)c1cccc(COc2ccccc2Cl)c1 1.88%
COc1cc(CO)ccc1Oc1nc2ccccc2n2cnnc12 2.05%
O=C1c2cccnc2C(Nc2ccc(Cl)cc2)N1Cc1cccs1 (stereo not given) 46.8%
Cc1ccc(NC2c3ncccc3C(=O)N2Cc2cccs2)cc1C (stereo not given) 13.8%
O=C1c2cccnc2C(Nc2ccc(F)c(Cl)c2)N1Cc1cccs1 (stereo not given) 18%
Cc1ccc(NC2c3ncccc3C(=O)N2Cc2cccs2)cc1 (stereo not given) 8.2%
CCOC(=O)CNC(=O)c1ccc2[nH]c3ccccc3c2c1 2.11%
CCCn1c(SCC(=O)c2cc(OC)ccc2OC)nnc1-c1ccco1 1.5%
CCOc1ccc(C(c2c(O)nc(SC)[nH]c2=O)c2c(O)nc(SC)[nH]c2=O)cc1 1.1%
CCOC(=O)Cc1csc(NC(=O)C(NC(=O)C2CCCCC2)C(C)C)n1 (stereo not given) 3.52%
COc1ccccc1Nc1nc(-c2cccnc2)cs1 7.69%
O=[N+]([O-])c1cccc(-c2csc(Nc3ccccc3)n2)c1 0.52%
CC(=O)c1ccc(OCCCC(=O)Nc2ccc(S(=O)(=O)N3CCOCC3)cc2)cc1 14.5%
